From PubChem BioAssay (Tox21)
Records with an inconclusive call do not appear. The source made the active and inactive calls. Unless noted, calls come from the whole dose curve.

Assays:
[1] = molecular target: Gonadotropin-releasing hormone receptor (Homo sapiens) (UniProt P30968); assay: Human gonadotropin-releasing hormone receptor (GnRHR) small molecule agonists, calcium flux assay in GnRHR-HEK293 cells (AID 1920063); details: calcium flux fluorescence, agonist mode; series mostly up to 57.6 µM; note: nearly all actives have a fitted effect of over 35% in size
Gonadotropin-releasing hormone receptor (Homo sapiens), sequence (P30968 whole entry, looked up): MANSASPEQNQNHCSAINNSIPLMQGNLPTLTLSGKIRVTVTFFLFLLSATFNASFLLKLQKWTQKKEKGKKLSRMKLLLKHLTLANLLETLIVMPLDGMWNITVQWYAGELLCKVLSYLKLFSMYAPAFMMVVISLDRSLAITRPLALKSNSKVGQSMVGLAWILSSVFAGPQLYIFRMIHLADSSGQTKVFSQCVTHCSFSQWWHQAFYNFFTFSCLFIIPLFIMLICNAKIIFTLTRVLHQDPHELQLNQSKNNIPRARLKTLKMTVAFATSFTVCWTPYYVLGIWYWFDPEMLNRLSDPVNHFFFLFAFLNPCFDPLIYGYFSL
In short: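 Stable human GnRHR HEK293 line. 18 h plating, then calcium dye for 1 h at 37 C. Agonist-mode compound addition from DMSO stocks; fluorescence monitored 3 min.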

[2] = molecular target: KiSS-1 receptor (Homo sapiens) (UniProt Q969F8); assay: Human kisspeptin (KISS1R) small molecule agonists, calcium flux assay in KISS1R-HEK293 cells (AID 1920064; active = well fitted activation curve with a large enough effect in the repeat runs); details: KISS1R-HEK293, calcium flux fluorescence, agonist; series mostly up to 76.8 µM
KiSS-1 receptor (Homo sapiens), sequence (Q969F8 whole entry, looked up): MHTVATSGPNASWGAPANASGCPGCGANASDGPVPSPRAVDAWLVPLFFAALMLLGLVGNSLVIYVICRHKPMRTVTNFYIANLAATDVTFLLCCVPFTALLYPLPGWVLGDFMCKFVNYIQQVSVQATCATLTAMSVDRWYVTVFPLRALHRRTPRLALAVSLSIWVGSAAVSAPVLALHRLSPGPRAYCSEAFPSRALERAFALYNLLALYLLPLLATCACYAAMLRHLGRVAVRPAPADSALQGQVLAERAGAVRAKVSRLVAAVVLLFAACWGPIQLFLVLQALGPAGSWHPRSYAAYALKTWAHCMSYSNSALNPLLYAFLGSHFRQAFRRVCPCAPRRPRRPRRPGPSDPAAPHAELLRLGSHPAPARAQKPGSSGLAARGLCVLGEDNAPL
In short: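 After overnight (18 h) culture at 37 C/5% CO2, human KISS1R-HEK293 cells received calcium dye for 1 h, then test compound; emission at 540 nm (excitation 480 nm) was tracked for 3 min.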

[3] = G protein-coupled receptor (GPCR) small molecule agonists, calcium flux assay: HEK293 wild type cell line counter screen (AID 1920065); details: HEK293 WT calcium flux, fluorescence, agonist mode; series mostly up to 57.6 µM
In short: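 Following 18 h incubation at 37 C/5% CO2, plates got calcium dye for 1 h; compounds, ATP or DMSO were then pinned in and fluorescence followed kinetically (480/540 nm).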

[4] = p53 small molecule agonists, cell-based qHTS assay with human liver microsomes: qHTS cell viability counter screen (AID 1963579); details: p53RE-bla HCT-116 viability, ATP luminescence, 16 h, HLM; series mostly up to 66 µM; note: nearly all actives have a fitted effect of over 45% in size
In short: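 HLM-supplemented (0.5 mg/mL final) and NADPH-supplemented (0.5 mg/mL final) p53RE-bla cultures, 4,000 cells per well, were dosed with compounds in DMSO for 16 h at 37 C; luminescent ATP detection (CellTiter-Glo, 30 min, room temperature) quantified surviving cells.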

[5] = p53 small molecule agonists, cell-based qHTS assay: qHTS cell viability counter screen (AID 1963581); details: p53RE-bla HCT-116 viability, ATP luminescence, 16 h; series mostly up to 66 µM; note: nearly all actives have a fitted effect of over 45% in size
In short: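 qHTS counter screen: 16 h compound exposure at 37 C of p53RE-bla HCT-116 cells (4,000 per well, seeded 5 h prior), cell viability by ATP luminescence.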

[6] = p53 small molecule agonists, cell-based qHTS assay (AID 1963582; active = well fitted activation curve with a large enough effect in the signal ratio in the repeat runs, not every such curve was filed as active; the % refers to the signal ratio); details: HCT-116 p53RE-bla reporter, beta-lactamase FRET ratio, 16 h; series mostly up to 66 µM
In short: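 Measured: fluorescence from cleaved LiveBLAzer substrate. System: p53RE-bla cells, 16 h compound treatment at 37 C, 2 h substrate step at room temperature.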

[7] = molecular target: 5-hydroxytryptamine receptor 2A (Homo sapiens) (UniProt P28223); assay: 5-hydroxytryptamine receptor 2A (HTR2A) small molecule antagonists, cell-based qHTS assay (AID 1963586); details: HTR2A-CHO cells, DOI-induced calcium flux, fluorescence; series mostly up to 61.5 µM; note: nearly all actives have a fitted effect of over 45% in size
5-hydroxytryptamine receptor 2A (Homo sapiens), sequence (P28223 whole entry, looked up): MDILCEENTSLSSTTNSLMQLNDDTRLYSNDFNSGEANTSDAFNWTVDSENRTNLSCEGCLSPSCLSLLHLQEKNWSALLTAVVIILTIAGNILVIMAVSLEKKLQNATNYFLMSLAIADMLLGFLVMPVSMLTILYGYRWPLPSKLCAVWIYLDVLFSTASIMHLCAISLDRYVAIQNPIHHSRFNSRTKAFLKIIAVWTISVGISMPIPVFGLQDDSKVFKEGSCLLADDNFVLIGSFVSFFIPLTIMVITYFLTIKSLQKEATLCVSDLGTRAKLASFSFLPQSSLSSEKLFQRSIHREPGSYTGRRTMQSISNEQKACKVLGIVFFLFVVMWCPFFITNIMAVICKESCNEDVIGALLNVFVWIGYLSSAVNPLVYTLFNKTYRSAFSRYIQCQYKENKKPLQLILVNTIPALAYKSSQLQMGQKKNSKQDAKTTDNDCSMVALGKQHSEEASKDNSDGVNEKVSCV
In short: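 CHO cells stably expressing human HTR2A were plated for 18 h at 37 C, then loaded with calcium dye for 1 h. Compounds were preincubated 5 min at room temperature before DOI (4 nM solution) was added. Kinetic fluorescence was read for 3 min.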

[8] = molecular target: Muscarinic acetylcholine receptor M1 (Homo sapiens) (UniProt P11229); assay: Cholinergic receptor muscarinic 1 (CHRM1) small molecule antagonists, cell-based qHTS assay (AID 1963588); details: CHRM1-CHO antagonist mode, calcium flux fluorescence; series mostly up to 61.5 µM; note: nearly all actives have a fitted effect of over 40% in size
Muscarinic acetylcholine receptor M1 (Homo sapiens), sequence (P11229 whole entry, looked up): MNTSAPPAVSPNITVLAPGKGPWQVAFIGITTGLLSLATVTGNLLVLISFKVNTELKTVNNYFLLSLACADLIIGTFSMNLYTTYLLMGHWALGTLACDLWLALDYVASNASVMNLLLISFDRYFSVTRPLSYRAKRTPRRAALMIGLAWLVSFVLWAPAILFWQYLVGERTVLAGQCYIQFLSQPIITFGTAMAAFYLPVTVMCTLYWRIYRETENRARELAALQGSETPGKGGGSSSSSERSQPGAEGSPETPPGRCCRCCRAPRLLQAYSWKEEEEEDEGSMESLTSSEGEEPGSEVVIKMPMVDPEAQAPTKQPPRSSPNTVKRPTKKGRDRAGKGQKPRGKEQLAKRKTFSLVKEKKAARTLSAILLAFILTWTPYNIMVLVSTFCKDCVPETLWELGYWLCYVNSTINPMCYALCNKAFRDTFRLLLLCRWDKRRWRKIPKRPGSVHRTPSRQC
In short: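 Compounds were tested at 15 concentrations in three independent runs. Dye-loaded CHRM1-CHO cells were exposed 5 min at room temperature before stimulation by acetylcholine added at 50nM. Intracellular calcium was read kinetically on FDSS for 3 min.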

[9] = molecular target: Muscarinic acetylcholine receptor M1 (Homo sapiens) (UniProt P11229); assay: Cholinergic receptor muscarinic 1 (CHRM1) small molecule agonists, cell-based qHTS assay (AID 1963589); details: CHRM1-CHO cells, agonist mode, calcium flux fluorescence; series mostly up to 76.8 µM; note: nearly all actives have a fitted effect of over 35% in size
In short: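 Kinetic fluorescence (1 s intervals) of calcium-sensitive dye in human M1 CHO cells after compound addition; cells pre-incubated 18 h at 37 C/5% CO2 and dye-loaded 1 h.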

[10] = cAMP Responsive Elements (CRE) small molecule agonists, cell-based qHTS assay (AID 1963590); details: CRE-bla HEK293T, beta-lactamase FRET ratio, 3 h; series mostly up to 92.4 µM
In short: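 Test agents in DMSO were incubated 3 h at 37 C/5% CO2 with CRE-bla HEK 293T cells seeded 18 h earlier; LiveBLAzer B/G FRET substrate was added and read after 2 h at room temperature.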

[11] = cAMP Responsive Elements (CRE) small molecule antagonists, cell-based qHTS assay (AID 1963591; active = well fitted inhibition curve with a large enough effect in the signal ratio in the repeat runs, not every such curve was filed as active; the % refers to the signal ratio); details: CRE-bla HEK293T, beta-lactamase FRET ratio; series mostly up to 92.4 µM
In short: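 Reporter line CRE-bla HEK 293T in dialyzed-FBS DMEM; cells preincubated 18 h, treated 3 h with compound plus NKH477 (0.25 uM final); LiveBLAzer FRET, 2 h RT.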

[12] = molecular target: Beta-2 adrenergic receptor (Homo sapiens) (UniProt P07550); assay: Adrenergic beta2 receptor (ADRB2) small molecule antagonists, cell-based qHTS assay (AID 1963592); details: CHO-ADRB2 cells, isoproterenol-stimulated cAMP HTRF ratio, 0.5 h; series mostly up to 92.4 µM; note: nearly all actives have a fitted effect of over 50% in size
Beta-2 adrenergic receptor (Homo sapiens), sequence (P07550 whole entry, looked up): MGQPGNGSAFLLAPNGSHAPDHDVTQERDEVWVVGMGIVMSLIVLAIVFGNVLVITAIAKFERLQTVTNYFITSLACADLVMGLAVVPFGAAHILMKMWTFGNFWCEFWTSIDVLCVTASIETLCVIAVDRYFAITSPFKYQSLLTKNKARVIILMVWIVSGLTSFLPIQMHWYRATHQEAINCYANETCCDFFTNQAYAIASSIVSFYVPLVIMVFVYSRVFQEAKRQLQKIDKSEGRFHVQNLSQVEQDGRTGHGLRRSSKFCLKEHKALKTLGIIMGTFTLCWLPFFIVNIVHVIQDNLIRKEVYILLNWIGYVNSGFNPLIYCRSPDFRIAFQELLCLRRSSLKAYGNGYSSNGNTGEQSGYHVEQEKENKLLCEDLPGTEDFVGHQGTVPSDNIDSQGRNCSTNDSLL
In short: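 Assay format: CHO-ADRB2 cells, 18-20hr seeding at 37C/5% CO2, then compound plus 1nM isoproterenol agonist mix for 0.5hr RT. Homogeneous time-resolved fluorescence cAMP detection after 1hr, expressed as 665/615 nm ratio.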

[13] = molecular target: D(2) dopamine receptor (Homo sapiens) (UniProt P14416); assay: Dopamine D2 receptor (DRD2) small molecule agonists, cell-based qHTS assay (AID 1963594); details: HEK293-DRD2 cAMP HTRF, agonist mode, 30 min; series mostly up to 92.4 µM; note: nearly all actives have a fitted effect of over 35% in size
D(2) dopamine receptor (Homo sapiens), sequence (P14416 whole entry, looked up): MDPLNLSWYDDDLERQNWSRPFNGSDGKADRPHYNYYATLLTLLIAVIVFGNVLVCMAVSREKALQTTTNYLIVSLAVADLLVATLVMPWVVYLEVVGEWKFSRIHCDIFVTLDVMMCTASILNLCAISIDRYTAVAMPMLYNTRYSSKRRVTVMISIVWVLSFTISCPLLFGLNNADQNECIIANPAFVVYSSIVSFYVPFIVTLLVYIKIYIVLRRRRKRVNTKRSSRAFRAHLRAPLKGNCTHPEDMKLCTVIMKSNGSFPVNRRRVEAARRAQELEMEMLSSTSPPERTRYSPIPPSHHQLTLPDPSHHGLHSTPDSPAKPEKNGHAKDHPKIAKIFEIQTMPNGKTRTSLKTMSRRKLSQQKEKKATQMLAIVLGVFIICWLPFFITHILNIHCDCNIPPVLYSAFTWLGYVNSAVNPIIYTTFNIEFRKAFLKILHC
In short: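 HEK293 cells stably expressing human DRD2, pre-treated with PDE inhibitor Ro20-1724 (0.1 mM final) and compound 10 min at room temperature, then stimulated with NKH477 (200nM […]) for 30 min. cAMP read by HTRF (665/620 nm).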

[14] = molecular target: D(2) dopamine receptor (Homo sapiens) (UniProt P14416); assay: Dopamine D2 receptor (DRD2) small molecule antagonists, cell-based qHTS assay (AID 1963595; active = well fitted inhibition curve with a large enough effect in the signal ratio in the repeat runs, with a control signal flat; the % refers to the signal ratio); details: HEK293-DRD2 cAMP HTRF antagonist mode; series mostly up to 92.4 µM
In short: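 Human DRD2 antagonist qHTS measuring cAMP by HTRF. The cells are exposed to compound for 10 min, then to NKH477 (200 nM) and quinpirole (12 nM) for 30 min at RT, with Ro20-1724 (0.1 mM) present throughout.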

[15] = p53 small molecule agonists, cell-based qHTS assay with human liver microsomes (AID 1963577); details: HCT-116 p53RE-bla with human liver microsomes, ratio, 16 h; series mostly up to 66 µM;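 note: p53 response element beta-lactamase reporter cells with liver microsomes plus NADPH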
In short: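 Reporter activation was measured by LiveBLAzer fluorescence intensity in p53RE-bla cells, which had been exposed to compounds for 16 h at 37 C alongside 0.5 mg/mL human liver microsomes and 0.5 mg/mL NADPH (final concentrations).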

[16] = p53 small molecule agonists, cell-based qHTS assay with rat liver microsomes: qHTS cell viability counter screen (AID 1963580); details: p53RE-bla HCT-116 + rat microsomes, ATP viability, 16 h; series mostly up to 66 µM; note: nearly all actives have a fitted effect of over 45% in size
In short: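 Cytotoxicity counter screen: intracellular ATP measured by CellTiter-Glo luminescence in the same wells as the beta-lactamase reporter read, on HCT-116 p53RE-bla cells exposed 16 h at 37 C to compounds with rat liver microsomes and NADPH, each 0.5 mg/mL final.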

[17] = molecular target: 5-hydroxytryptamine receptor 2A (Homo sapiens) (UniProt P28223); assay: 5-hydroxytryptamine receptor 2A (HTR2A) small molecule agonists, cell-based qHTS assay (AID 1963587); details: HTR2A-CHO cells, calcium flux fluorescence, agonist mode; series mostly up to 76.8 µM; note: nearly all actives have a fitted effect of over 30% in size
In short: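 CHO cells stably expressing human HTR2A, plated 18 h, loaded with calcium dye 1 h at 37 C. Agonist mode: compounds added and intracellular calcium fluorescence recorded kinetically for 2 min at 1 sec intervals.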

[18] = p53 small molecule agonists, cell-based qHTS assay with rat liver microsomes (AID 1963578); details: HCT-116 p53RE-bla, beta-lactamase ratio, 16 h; series mostly up to 66 µM
In short: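 Compound in DMSO added to p53RE-bla cells 5 h post-plating; rat microsomes/NADPH 0.5 mg/mL final; 16 h, 37 C; LiveBLAzer 2 h RT.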

[19] = molecular target: Beta-2 adrenergic receptor (Homo sapiens) (UniProt P07550); assay: Adrenergic beta2 receptor (ADRB2) small molecule agonists, cell-based qHTS assay (AID 1963593); details: CHO-ADRB2 cells, cAMP HTRF, 30 min; series mostly up to 42.5 µM;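 note: CHO cells stably overexpressing human ADRB2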
In short: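 CHO cells stably over-expressing ADRB2 were plated overnight at 37C, then dosed with compounds plus a stimulation mix containing 100uM IBMX and 25uM Ro-20-1724 for 0.5hr at room temperature. cAMP was measured by HTRF competition, 1hr.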
% is set by controls: 0 for no effect and ±100 for the full control effect.

Nc1ccc(C(=O)OCC(O)CO)cc1 (stereo not given)
inactive: Potency [1] | outcome [2] | outcome [3] | Potency [4] | Potency [5] | Potency [6] | Potency [7] | Potency [8] | Potency [9] | Potency [10] | Potency [11] | Potency [12] | Potency [13] | Potency [14]

CCOC(=O)CC#N
inactive: Potency [1] | outcome [2] | Potency [15] | Potency [4] | Potency [16] | Potency [5] | Potency [7] | Potency [17] | Potency [8] | Potency [9] | Potency [11] | Potency [12] | Potency [13] | Potency [14]

CCCCC(CC)CN1C(=O)C2C3C=CC(C3)C2C1=O (stereo not given)
inactive: Potency [1] | outcome [2] | Potency [15] | Potency [18] | Potency [4] | Potency [16] | Potency [5] | Potency [7] | Potency [17] | Potency [12] | Potency [19] | Potency [13] | Potency [14]

COc1cc(C(=O)NS(=O)(=O)c2ccccc2C)ccc1Cc1cn(C)c2ccc(NC(=O)OC3CCCC3)cc12
inactive: Potency [1] | outcome [2] | outcome [3] | Potency [15] | Potency [18] | Potency [4] | Potency [12] | Potency [19] | Potency [13] | Potency [14]

COc1cc2c(cc1OC)CN(C(=O)[C@H](C)N[C@@H](CCc1ccccc1)C(=O)O)[C@H](C(=O)O)C2
inactive: Potency [1] | outcome [2] | Potency [15] | Potency [18] | Potency [4] | Potency [16] | Potency [5] | Potency [6] | Potency [17] | Potency [8] | Potency [9] | Potency [10] | Potency [11] | Potency [12] | Potency [13] | Potency [14]

CCCCCCCCCCCCCC=O
inactive: activity change [1] -0.408% [at 5.22 µM, stronger effect = higher value] | activation [2] 0.0205% [at 6.97 µM] | activation [3] 0.0655% [at 5.23 µM] | activation [15] 0.781% [at 5.99 µM] | activation [18] -2.08% [at 5.99 µM] | activity change, negative = cytotoxicity [16] 0.418% [at 5.99 µM] | activity change, negative = cytotoxicity [5] -2.03% [at 5.99 µM] | activation [6] 5.85% [at 5.99 µM] | activity, negative = inhibition [7] 4.12% [at 5.62 µM] | activation [17] -1.86% [at 7.02 µM] | activity, negative = inhibition [8] 4.29% [at 5.58 µM] | activation [9] 0.649% [at 6.97 µM] | activation [10] -0.0207% [at 8.39 µM] | activity change, negative = inhibition [12] 0.833% [at 8.39 µM] | activation [13] 1.32% [at 8.39 µM] | activity change, negative = inhibition [14] 7.61% [at 8.38 µM]

Cc1cc(C)n(CO)n1
inactive: Potency [1] | outcome [2] | outcome [3] | Potency [15] | Potency [18] | Potency [4] | Potency [6] | Potency [7] | Potency [17] | Potency [8] | Potency [9] | Potency [10] | Potency [11] | Potency [12] | Potency [19] | Potency [13] | Potency [14]

CCC1=C(C)CN(C(=O)NCCc2ccc(S(=O)(=O)NC(=O)NC3CCC(C)CC3)cc2)C1=O (stereo not given)
inactive: Potency [1] | outcome [2] | Potency [15] | Potency [18] | Potency [4] | Potency [5] | Potency [6] | Potency [12] | Potency [13] | Potency [14]
